In the library only some 0.53% were active in any assay of this set; here they are far more common.
Vif-APOBEC3F blk – qHTS for Inhibitors of Vif-A3F Interactions: qHTS; HeLa A3F-eYFP + Vif (tagged APOBEC3F with the HIV-1 protein that degrades it), YFP fluorescence increase; Potency, µM (top dose mostly 46.1 µM); 0.2% of 390,000 active; further: nearly all actives have a fitted effect of over 65% in size
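Fluorescence increase (Ex 488/Em 500-530) after overnight compound treatment at 37 deg C flags inhibition of Vif-driven A3F-eYFP loss in stable HeLa A3F-eYFP/Vif cells seeded overnight beforehand.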
PKM2 act – qHTS Assay for Activators of Human Muscle isoform 2 Pyruvate Kinase; Potency, µM (titrated, usually from 57.5 µM), most hits filed as activators; purified PKM2, Kinase-Glo ATP luminescence, activation; response scale: 0% is enzyme alone, no compound; 0.34% of 260,000 active; further: nearly all actives have a fitted effect of over 55% in size
Target sequence (P14618 whole entry, looked up, canonical isoform): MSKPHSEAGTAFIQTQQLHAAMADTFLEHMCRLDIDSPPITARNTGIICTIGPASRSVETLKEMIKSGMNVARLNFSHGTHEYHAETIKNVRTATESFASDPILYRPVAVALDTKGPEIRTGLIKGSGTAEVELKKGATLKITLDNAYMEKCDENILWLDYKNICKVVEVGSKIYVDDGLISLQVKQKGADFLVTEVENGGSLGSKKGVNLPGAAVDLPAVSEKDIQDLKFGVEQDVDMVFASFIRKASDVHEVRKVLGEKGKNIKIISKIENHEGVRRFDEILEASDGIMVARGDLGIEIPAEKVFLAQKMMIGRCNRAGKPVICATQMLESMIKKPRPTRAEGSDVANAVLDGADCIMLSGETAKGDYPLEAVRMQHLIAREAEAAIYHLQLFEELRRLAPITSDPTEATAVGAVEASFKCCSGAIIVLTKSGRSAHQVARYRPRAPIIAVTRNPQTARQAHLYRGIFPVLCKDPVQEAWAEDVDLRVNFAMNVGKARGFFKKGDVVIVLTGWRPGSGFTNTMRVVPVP
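hPK-M2, >95% pure; 0.1 mM ADP / 0.5 mM PEP final; imidazole pH7.2 buffer w/ 7 mM MgCl2, 50 mM KCl; 1 h RT; Kinase-Glo lum. Intermediate enzyme activity for dual inhibitor/activator qHTS.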
Vif-A3G inh – qHTS for Inhibitors of Vif-A3G Interactions: qHTS; AID 602310, 2012; Potency, µM (doses to about 46.1 µM), hits mostly inhibitors; 0.076% of 410,000 active; HeLa A3G-eYFP + Vif (tagged APOBEC3G with the HIV-1 protein that degrades it), YFP fluorescence, overnight; further: nearly all actives have a fitted effect of over 60% in size
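Read-out is eYFP fluorescence (Ex 488/Em 500-530) from Vif-expressing HeLa A3G-eYFP cells; more signal means A3G escaped Vif-mediated degradation. Cells plated overnight, compound pinned in, incubated overnight at 37 deg C.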
IL2 activator – qHTS of IL-2 Activators; IL-2 activation reporter assay, cell-based qHTS; stimulated with anti-CD3/CD4/CD28 beads; in transgenic mouse T cells; activation, % (series mostly up to about 46 µM); 0.065% of 360,000 active; in the data active means activation above about 50%; inconclusive means mostly about 30% to 49%
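Readout is EGFP and DsRed signal by fluorescent plate cytometry after 18 h at 37 degrees C. Transgenic mouse T cells (750/well) received compound for 60 min before bead stimulation (anti-CD3, anti-CD4, anti-CD28); memory T cells served as non-tolerant control.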
Large screens that a line does not name were inactive. Unless noted, the call rests on the fitted dose curve; in most records, active means well fitted curve in the direction sought with a large enough effect; inconclusive means small, poorly fitted or top-dose-only effect, or another doubt; inactive means no such curve, though single readings can be large; an effect the other way counts as inactive or inconclusive.

COc1ccc2c(C)cc(SCC(=O)N3CCOCC3)nc2c1	Vif-APOBEC3F blk 25µM, Vif-A3G inh inconclusive
Cc1ccc(-c2nnc(SCC(=O)N/N=C/c3ccccc3C(=O)O)n2-c2ccc(Cl)cc2)cc1	PKM2 act 28.2µM
Cc1onc(-c2ccccc2)c1CNS(=O)(=O)c1cccc(Cl)c1	PKM2 act 31.6µM
COc1ccc(OC)c(NC(=O)c2cc(-c3cc(C)c(C)cc3O)n[nH]2)c1	Vif-APOBEC3F blk inconclusive (no result: PKM2 act)
Cc1nn(C)c(Sc2ccccc2N)c1[N+](=O)[O-]	PKM2 act 11µM
COCCCNC(=S)N/N=C/c1ccc(OC)cc1	Vif-APOBEC3F blk 22µM
Cc1ccc(-n2c(=O)c3c4c(sc3n(CC(=O)C(C)(C)C)c2=O)CCCCC4)cc1C	none (no result: PKM2 act, IL2 activator)
Cn1c(=O)c(=O)n(C)c2cc(S(=O)(=O)N3CCCC3C(=O)Nc3cccc(F)c3)ccc21 (stereo unspecified)	none (no result: PKM2 act, IL2 activator)
O=C1/C(=C\c2ccc(O)cc2)SC(=S)N1Cc1ccccc1	Vif-APOBEC3F blk 11.2µM
Cc1ccc(NC(=O)c2cnc(SCC(=O)N3CCCc4ccccc43)n(C)c2=O)cc1	none (no result: PKM2 act, IL2 activator)
CC1CCN(S(=O)(=O)c2ccc3c(c2)CCC(=O)N3CC(=O)Nc2cccc(C#N)c2)CC1	none (no result: PKM2 act, IL2 activator)
Cc1cccc(Cn2c(SCC(=O)Nc3ccccc3)nc3c2c(=O)[nH]c(=O)n3C)c1	PKM2 act 1.4µM
COc1ccc(C(=O)/C=C/C(=O)N(CC(=O)NCCC(C)C)Cc2cccs2)c(O)c1	PKM2 act 22.4µM
CCCSc1nnc(N2C(=O)C(O)=C(C(=O)c3ccco3)C2c2ccccc2F)s1 (stereo unspecified)	Vif-APOBEC3F blk 3.2µM, Vif-A3G inh inconclusive (no result: PKM2 act)
O=C1/C(=C/c2ccc(O)cc2)SC(=S)N1CC1CCCO1 (stereo unspecified)	Vif-APOBEC3F blk 22.4µM
O=C(Cn1ncn2c(cc3sccc32)c1=O)NCCc1ccccc1	none (no result: PKM2 act, IL2 activator)
O=[N+]([O-])c1ccc(C2=Nc3cc(Cl)ccc3OC2)cc1	Vif-APOBEC3F blk 25µM
Cc1cc(C)c(NC(=O)CCN2C(=O)c3ccccc3Sc3ncccc32)c(C)c1	none (no result: PKM2 act, IL2 activator)
O=C(Cn1ncc2c3ccccc3n(Cc3ccccc3F)c2c1=O)N1CCCCCC1	none (no result: PKM2 act, IL2 activator)
S=C(c1ccc(-c2ccc(Cl)cc2Cl)o1)N1CCCCC1	none
COc1cc(/C=C2\CC(C(C)(C)C)C/C(=C\c3cc(OC)c(OC)c(OC)c3)C2=O)cc(OC)c1OC (stereo unspecified)	Vif-APOBEC3F blk inconclusive, Vif-A3G inh 8.9µM (no result: PKM2 act)
CCOC(=O)c1c(CC(C)C)csc1/N=C/C1C(=O)CCCC1=O	Vif-APOBEC3F blk 22µM, Vif-A3G inh inconclusive
Cc1ccc(NC(=O)CO/N=C/c2ccc(N(C)C)cc2)cc1	Vif-APOBEC3F blk 25.1µM, Vif-A3G inh inconclusive
c1ccc(N=NC2=NN(c3ccccc3)CS2)cc1	Vif-APOBEC3F blk 4µM (no result: PKM2 act)
Cc1onc(-c2ccccc2)c1CNS(=O)(=O)c1ccccc1	none
COc1cc(CN2CCNC(=O)C2CC(=O)N2CCCO2)cc(OC)c1 (stereo unspecified)	PKM2 act 14µM
CCOC(=O)c1c(-c2ccccc2)csc1/N=C/C1C(=O)CCCC1=O	none
COc1ccc(F)cc1C(=O)C1CCCN(Cc2cccn2-c2cccnc2)C1 (stereo unspecified)	PKM2 act 35.5µM
ClCc1nc2ccccc2n1Cc1ccccc1	Vif-APOBEC3F blk 5.62µM, Vif-A3G inh inconclusive
COC(=O)c1ccccc1NC(=O)c1sc2nc(C)cc(C)c2c1NC(=O)c1ccccc1Cl	none (no result: PKM2 act, IL2 activator)
Cc1cc2c(s1)c1cnn(CC(=O)N3CCOCC3)c(=O)c1n2C	none (no result: Vif-APOBEC3F blk, PKM2 act, IL2 activator)
Cc1ccc2nc(SCC(=O)Nc3ccc4sc(C)nc4c3)c(C#N)cc2c1	Vif-APOBEC3F blk 11µM
CC(CNC(=O)c1cc(-c2ccccc2)n[nH]1)c1ccccc1 (stereo unspecified)	none (no result: PKM2 act, IL2 activator)
CCn1cc(C(=O)NCc2ccco2)c2cc(OC)c(OC)cc2c1=O	none
COc1cc(NC(=O)C2CCN(S(=O)(=O)c3ccc4c(c3)oc(=O)n4C)CC2)cc(OC)c1	none (no result: PKM2 act, IL2 activator)
CCCCCCCCN1C(=O)[C@H](CC(=O)NCc2ccc(C)o2)C[C@@]2(C(=O)OCC)CCC=C12	none (no result: Vif-APOBEC3F blk, PKM2 act, Vif-A3G inh)
C=C1C(=O)C=C2CN(C(=O)c3ccccc3)[C@@](Cc3ccc(F)cc3)(C(=O)OC)[C@@H]12	PKM2 act inconclusive, Vif-A3G inh 7.08µM
CCCC[C@@H]1C[C@H]1C(NC(=O)Cc1ccccc1)c1ccc(Cl)cc1 (stereo partly specified)	none (no result: Vif-APOBEC3F blk, Vif-A3G inh, IL2 activator)
Cc1cccc(NC(=O)c2ccccc2NC(=O)C2CCCCC2)c1C	PKM2 act 28.2µM
COc1ccc2[nH]c(C(=O)N/N=C/c3ccc(OC)c(O)c3)cc2c1	Vif-A3G inh 2.51µM (no result: PKM2 act)
CNS(=O)(=O)c1ccc2c3c(cccc13)C(=O)N2C	none
C/C(CCc1oc2ccccc2c1-c1ccc(C)o1)=N/O	none
CC(=O)Oc1ccc(-c2nc(-c3ccccc3)no2)cc1	none (no result: Vif-APOBEC3F blk, PKM2 act, IL2 activator)
COCc1nc2ccccc2n1Cc1ccccc1	none
O=c1[nH]c2ccccc2nc1/C=C(\O)c1cccs1	Vif-APOBEC3F blk 10µM, Vif-A3G inh inconclusive, IL2 activator 147.6
Cc1ccc(C)c(NC(=O)c2ccc3c(O)c(S(=O)(=O)c4ccc(Cl)cc4)c(=O)[nH]c3c2)c1	none (no result: PKM2 act, IL2 activator)
Cc1[nH][nH]c(=O)c1C(c1c(C)[nH][nH]c1=O)c1cn(Cc2ccccc2Cl)c2ccccc12	Vif-A3G inh 11.2µM
Cc1cccc(NC(=O)CN2C(=O)C3(SCC(=O)N3c3ccccc3)c3ccccc32)c1 (stereo unspecified)	none (no result: PKM2 act, IL2 activator)
C/C(CCc1oc2c(Br)cc(Br)cc2c1-c1ccc(C)o1)=N\O	PKM2 act 15.8µM
CCCNC(=O)CN1C(=O)COc2ccc(S(=O)(=O)N3CCCC3)cc21	none (no result: PKM2 act, IL2 activator)
COc1cc(OC)c(OC)cc1/C=C1\CC(C)C/C(=C\c2cc(OC)c(OC)cc2OC)C1=O (stereo unspecified)	Vif-APOBEC3F blk 22.4µM, Vif-A3G inh inconclusive (no result: PKM2 act)
CCOc1ccc(Oc2nc(NC)nc(N3CCOCC3)n2)nn1	none (no result: PKM2 act, IL2 activator)
O=C(OCCOc1cccc(Cl)c1)c1ccc2ncsc2c1	PKM2 act 16µM
CS(=O)(=O)N1N=C(c2ccccc2)CC1c1ccc2c(c1)OCO2 (stereo unspecified)	Vif-APOBEC3F blk inconclusive, Vif-A3G inh 10µM
CCOc1ccc(CNc2cccc(SC)c2)cc1	Vif-APOBEC3F blk inconclusive, PKM2 act 14µM
NC(=O)N/N=C/c1ccc(-c2ccc([N+](=O)[O-])cc2)o1	none
COC(=O)CSc1nc2cc(C)ccc2cc1C#N	IL2 activator 103 (no result: Vif-APOBEC3F blk)
COc1ccc(OC)c(NC(=O)c2cc(-c3cc(C)cc(C)c3O)n[nH]2)c1	Vif-APOBEC3F blk 11.2µM (no result: PKM2 act)
CCc1ccc(S(=O)(=O)c2c[nH]c3cc(OC)c(OC)cc3c2=O)cc1	none (no result: PKM2 act, IL2 activator)
Cc1ccc(NC(=O)N2CCC(CN3CCCCCC3)CC2)c(Cl)c1	none (no result: PKM2 act, IL2 activator)

Screening results (PubChem BioAssay)
